This passage reports fluorescence ratio results from PubChem BioAssay.

Molecules are shown by their SMILES. Values without a mark were called inactive. The source made the active and inactive calls. No rule for the calls is given here.

The assay can be described thus: signal quenchers or enhancers, Cy5 substrate/SSB – biochemical, NIH Clinical Collection, E. coli SSB, artefact control for HCV NS3 helicase inhibitor project (AID 743268). Particulars: Cy5-oligo bound E. coli SSB, fluorescence interference.
With `C=CC[C@@H]1C=C(C)C[C@H](C)C[C@H](OC)[C@H]2O[C@@](O)(C(=O)C(=O)N3CCCC[C@H]3C(=O)O[C@H](/C(C)=C/[C@@H]3CC[C@@H](O)[C@H](OC)C3)[C@H](C)[C@@H](O)CC1=O)[C@H](C)C[C@@H]2OC`, the fluorescence ratio was 0.94.

As for `CN(C)S(=O)(=O)c1ccc2c(c1)/C(=C\CCN1CCNCC1)c1ccccc1S2`, the fluorescence ratio was 1.07.

Consider `C[C@]12C=CC(=O)C=C1CC[C@@H]1[C@@H]2[C@@H](O)C[C@@]2(C)[C@H]1CC[C@]2(O)C(=O)COC(=O)CCC(=O)O`, for which the fluorescence ratio is 1.

`CN(C)CC/C=C1/c2ccccc2COc2ccccc21`: the fluorescence ratio is 0.97.

Regarding `CC(=O)NCCCCCCNC(C)=O`, the fluorescence ratio is 1.01.

With `CO[C@H]1C=CO[C@@]2(C)Oc3c(C)c(O)c4c(O)c(c5c(nc6cc(C)ccn65)c4c3C2=O)NC(=O)C(C)=CC=C[C@H](C)[C@H](O)[C@@H](C)[C@@H](O)[C@@H](C)[C@H](OC(C)=O)[C@@H]1C`, the fluorescence ratio is 0.98.

In the case of `CO[C@H]1O[C@@H]2O[C@@]3(C)CC[C@H]4[C@H](C)CC[C@@H]([C@H]1C)[C@@]24OO3`, the fluorescence ratio is 1.02.

With `CC(C)CC(NC(=O)C(COC(C)(C)C)NC(=O)C(Cc1ccc(O)cc1)NC(=O)C(CO)NC(=O)C(Cc1c[nH]c2ccccc12)NC(=O)C(Cc1cnc[nH]1)NC(=O)C1CCC(=O)N1)C(=O)N[C@@H](CCCN=C(N)N)C(=O)N1CCCC1C(=O)NNC(N)=O` (stereo not given in full), the fluorescence ratio is 0.89.

For the molecule `COCCCCC(=NOCCN)c1ccc(C(F)(F)F)cc1`, the fluorescence ratio is 0.97.

As for `CCN(CC)CCOc1ccc(C(=C(Cl)c2ccccc2)c2ccccc2)cc1`, the fluorescence ratio was 0.76 (active).

Take `CO[C@H]1/C=C/O[C@@]2(C)Oc3c(C)c(O)c4c(O)c(c(C=NN5CCN(C6CCCC6)CC5)c(O)c4c3C2=O)NC(=O)/C(C)=C\C=C\[C@H](C)[C@H](O)[C@@H](C)[C@@H](O)[C@@H](C)[C@H](OC(C)=O)[C@@H]1C`: the fluorescence ratio is 1.06.

Turning to `O=C1CN(N=Cc2ccc([N+](=O)[O-])o2)C(=O)N1`, the fluorescence ratio was 1.

With `C=CC1=C(C(=O)O)N2C(=O)[C@@H](NC(=O)C(=NOCC(=O)O)c3csc(N)n3)[C@H]2SC1`, the fluorescence ratio is 1.01.

As for `COc1cc(N)c(Cl)cc1C(=O)N[C@@H]1CCN(CCCOc2ccc(F)cc2)C[C@@H]1OC`, the fluorescence ratio was 1.

With `COCC1=C(C(=O)OC(C)OC(=O)OC(C)C)N2C(=O)[C@@H](NC(=O)C(=NOC)c3csc(N)n3)[C@H]2SC1` (stereo not given in full), the fluorescence ratio is 0.97.
